Screening results as filed in PubChem.
LGR2 inh: inhibitors of bursicon-induced LGR2 CRE-luciferase signal, primary screen, cell-based, HEK293, CRE-luciferase reporter, bursicon stimulation | 380,000 compounds, 0.35% hits | Drosophila bursicon receptor LGR2 (rickets) | AID 720647, 2013 | inhibition, % at 9.99 µM | bursicon-stimulated, 4 h;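 active means drop in luminescence signal, shown as inhibition above about 50% in the replicate tests, limit read from the data, passing the limit was not always enough; inconclusive means probably only some replicates passing the limit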;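 further: agonist challenge used bursicon conditioned medium at about half maximal strength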
Shn3 3UTR inh: reduction of Shn3 3'UTR firefly luciferase signal, primary screen, Schnurri-3 inhibitor project, cell-based, Clone20 osteoblasts, set 2; 360,000 compounds, 0.52% hits; Clone20 osteoblast Shn3 3'UTR firefly luciferase, 24 h; AID 588674, 2011; inhibition, % at 12.5 µM;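 active means mean inhibition of at least 75% with every replicate also reaching 75%; inconclusive means mean inhibition at least 75% but some replicate below; inactive means mean inhibition below 75%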;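 further: 0% = median of neutral control wells and 100% = pilot-screen positive control compound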
MITF TRPM1 inh: inhibitors of MITF-dependent TRPM1 promoter reporter, primary screen, cell-based, SK-MEL-5, single point, luciferase. SK-MEL-5 TRPM1 promoter luciferase, 24 h. inhibition, % at 12.5 µM. 330,000 compounds, 0.83% hits. AID 488899, 2010;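 active means mean inhibition across replicates of 60% or more, whatever share of single replicates reaches that level; inconclusive means some that reach 60%, reason not given; inactive means mean inhibition across replicates below 60%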
EBV LMP1 NFkB: EBV LMP1-driven NF-kappaB luciferase reporter inhibitors, primary screen, cell-based, luminescence, single point | LMP1-induced NF-kappaB luciferase reporter cells | inhibition, % at 12.5 µM | 350,000 compounds, 0.69% hits | AID 504558, 2011; in the data active means inhibition above about 41%; inconclusive means no clear call, values can overlap the other calls;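 further: 0% = neutral control wells and 100% = reference inhibitor control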
PAX8 inh HTS: inhibitors of PAX8-driven TPO luciferase reporter, primary screen, RMG-I cells, single concentration | SteadyGlo, 24 h | 360,000 compounds, 1.2% hits | inhibition, % at 12.6 µM | AID 652154, 2013;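 active means mean replicate inhibition at least 60% with every replicate also reaching 60%; inconclusive means only one of the two criteria is met; inactive means mean below 60% and not all replicates reaching 60%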;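 further: luciferase light reporting Pax8 driven TPO promoter activity; plate controls were median of neutral control wells for no effect and mitoxantrone controls for full effect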
EWS-Fli block: EWS/Fli-driven NR0B1 reporter inhibitors, primary screen, A673 cells, NR0B1 luciferase, luminescence, MLPCN library. inhibition, % at 12.6 µM. AID 651661, 2012. 350,000 compounds, 0.67% hits. viability-normalised;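 active means mean inhibition of at least 50% after viability correction, with every replicate also passing that limit; inconclusive means mean reaches 50% but only one of two replicates passes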;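 further: firefly luciferase signal divided by Alamar Blue viability fluorescence both relative to DMSO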
The depositor's hits bear a star; ? = inconclusive; / = not tested or not shown; ! = a repeat was not active. Sampled rows, rich in hits. Any-hit rate of the full collection: about 2.2%.

SMILES | LGR2 inh | Shn3 3UTR inh | MITF TRPM1 inh | EBV LMP1 NFkB | PAX8 inh HTS | EWS-Fli block
CN1C(=O)c2cc(NC(=O)c3ccc(Cl)cc3)ccc2OC[C@H]2O[C@@H](CC(=O)NCc3cccc(F)c3)CC[C@@H]21 | -1 | / | / | / | 17 | 6
CN(C)CCNC(=O)/C(=C/c1ccc(-c2ccc(Cl)cc2Cl)o1)NC(=O)c1ccccc1 | -4 | -17 | 95* | -25 | 17 | /
CCc1ccc(NC(=O)Cn2c3[n+](c4c(F)c(F)ccc42)CCCCC3)cc1 | 3 | 16 | 20 | -4 | 76* | 12
COc1cc(C2C3=C(COC3=O)OC(C)(C)Oc3cc4c(cc32)OCO4)cc(OC)c1OC (stereo unspecified) | -17 | -1 | 54 | 1 | 93* | 54*
CO[C@@H]1CN(C)C(=O)c2cc(NS(C)(=O)=O)ccc2OC[C@@H](C)N(Cc2ccccn2)C[C@@H]1C | -11 | / | / | / | / | -4
COC(=O)C1=C(C(=O)OC)[C@@H]2N(Cc3ccccc3)c3ccccc3[C@@]23C[C@@H](C(=O)OC)N(C(=O)c2ccc(Br)cc2)C3=N1 | / | 97* | -4 | 1 | / | /
CC(CNC(=O)c1cc(COc2ccc3ncccc3c2)on1)c1ccccc1 (stereo unspecified) | 0 | 88* | 22 | 14 | 36 | 39
COc1ccc(-c2nc(-c3ccccn3)no2)cc1 | 100* | 88* | 87* | 81* | 104* | 86*
O=C1N/C(=C/c2ccc(N3CCOCC3)o2)C(=O)N1c1ccccc1 | -5 | 92* | -19 | 2 | -5 | /
O=C(Nc1ccc(F)cc1)N1CCCCN2[C@H](CO)[C@@H](c3ccc(-c4ccccc4F)cc3)[C@@H]2C1 | / | / | / | / | 5 | -5
Nc1nc2c(nnn2C2CC(O)C(CO)O2)c(=O)[nH]1 (stereo unspecified) | -9 | -23 | / | / | 83* | -13
C[C@H]1CN([C@@H](C)CO)S(=O)(=O)c2ccc(C#Cc3ccccc3F)cc2O[C@H]1CN(C)C(=O)Cc1ccccc1 | 7 | / | / | / | 7 | 14
CC1CC(Nc2ccccc2)c2ccccc2N1C(=O)c1ccccc1F (stereo unspecified) | 20 | 31 | 13 | 15 | 35 | 63*
Cc1ccc(NC(=O)C[C@H]2CC[C@H]3[C@@H](COc4ccc(NC(=O)C5CCCCC5)cc4C(=O)N3C)O2)cc1 | -15 | / | / | / | -21 | -7
C[C@H](CO)N1C[C@H](C)[C@H](CN(C)Cc2ccc(-c3ccccc3)cc2)Oc2cc(C#C[C@@H](C)O)ccc2S1(=O)=O | 38 | / | / | / | 17 | -16
COc1cc(NC(=O)COc2ccccc2[N+](=O)[O-])ccc1NC(=O)c1cccs1 | 0 | 50 | 74* | -18 | -5 | 15
C[C@@H]1CCCCO[C@@H](CN(C)CC2CCCCC2)[C@H](C)CN([C@H](C)CO)C(=O)c2cc(NC(=O)Nc3cccc4ccccc34)ccc2O1 | 10 | / | / | / | -14 | 90*
C[C@@H]1CN([C@H](C)CO)S(=O)(=O)c2ccc(-c3cccc(F)c3)cc2O[C@@H]1CN(C)C | 12 | / | / | / | / | 5
CCCCCC(=O)N1CCN(c2ccc(C(C)=O)cc2F)CC1 | -8 | 4 | 6 | 77* | -7 | 0
CC(=O)Nc1ccc(S(=O)(=O)NC2=C(N3CCN(C)CC3)C(=O)c3ccccc3C2=O)cc1 | 7 | 14 | 83* | 3 | 16 | 3
c1csc(-c2nc(NCC3CCCO3)c3ccccc3n2)c1 (stereo unspecified) | -5 | 14 | 8 | 3 | 10 | 5
Cc1c(N=Cc2ccc(O)c(Br)c2)cccc1[N+](=O)[O-] | 3 | -20 | -1 | 47* | 11 | 6
COc1ccc(C(NC(C)=O)c2cc(Cl)c3cccnc3c2O)cc1OC (stereo unspecified) | -11 | 89* | 40 | -5 | 18 | 10
C[C@H](CO)N1C[C@H](C)[C@H](CN(C)S(=O)(=O)c2ccc(C(F)(F)F)cc2)OCc2ccccc2-c2c(n(C)c3ccccc23)C1=O | 53* | / | / | / | 54 | -8
CC(C)(C)c1ccc(-n2nc(C#N)c(Cl)cc2=O)cc1 | 101* | 98* | 98* | 4 | 112* | 58*
Cc1cc(O)c(C(=O)/C=C/c2ccc(Cl)cc2)c(=O)o1 | -36 | -9 | -10 | -16 | -74 | -29
